# Screens: PubChem, several laboratories
# HCT116 bCat-KO: beta-catenin-lacking colon tumor cell growth suppression | HCT116 beta-catenin knockout viability, CellTiter-Glo, 60 h; hits give low values | viability, % at 10 µM | 140,000 tested, 1.5% active;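 active means viability at or under a set limit, the compound median less 4 SD, cut at about 6% in these data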;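 further: 0% = Hyamine 1622 control at 20 µM and 100% = untreated cell control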
# WT yeast gro inh: growth inhibition of WT yeast, mitochondrial fusion screen; mitochondrial fusion phenotypic screen, WT strain; inhibition, % at 10 µM; 190,000 tested, 2.1% active; AID 1362; in the data active means inhibition above about 58%; tested in S. cerevisiae
# HCT116 PTEN-null: growth suppressors of cells with PTEN tumor suppressor deletion; HCT116 PTEN-null viability, CellTiter-Glo, 60 h; hits give low values; viability, % at 10 µM; 140,000 tested, 1.2% active; AID 827;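 active means viability at or below a set limit, 4 SD under the median of all tested compounds, cut at about 3.7% in these data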;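 further: PTEN knockout HCT116 line with beta catenin targeted HCT116 as companion control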
# hDAT+cocaine: modulates human dopamine transporter uptake under cocaine; LLC-PK1 hDAT cells, [14C]-dopamine uptake with cocaine IC80; actives deviate in either direction; Q01959; B-score at 10 µM; 110,000 tested, 1.3% active;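 active means Z score or B-score, a plate-position-corrected score, falls beyond the plate's 99.7% confidence bounds, in either direction; inactive means both scores lie inside the 99.7% bounds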;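 further: scored against the spread of the other compound wells on the same plate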
# Target sequence (Q01959 whole entry, looked up): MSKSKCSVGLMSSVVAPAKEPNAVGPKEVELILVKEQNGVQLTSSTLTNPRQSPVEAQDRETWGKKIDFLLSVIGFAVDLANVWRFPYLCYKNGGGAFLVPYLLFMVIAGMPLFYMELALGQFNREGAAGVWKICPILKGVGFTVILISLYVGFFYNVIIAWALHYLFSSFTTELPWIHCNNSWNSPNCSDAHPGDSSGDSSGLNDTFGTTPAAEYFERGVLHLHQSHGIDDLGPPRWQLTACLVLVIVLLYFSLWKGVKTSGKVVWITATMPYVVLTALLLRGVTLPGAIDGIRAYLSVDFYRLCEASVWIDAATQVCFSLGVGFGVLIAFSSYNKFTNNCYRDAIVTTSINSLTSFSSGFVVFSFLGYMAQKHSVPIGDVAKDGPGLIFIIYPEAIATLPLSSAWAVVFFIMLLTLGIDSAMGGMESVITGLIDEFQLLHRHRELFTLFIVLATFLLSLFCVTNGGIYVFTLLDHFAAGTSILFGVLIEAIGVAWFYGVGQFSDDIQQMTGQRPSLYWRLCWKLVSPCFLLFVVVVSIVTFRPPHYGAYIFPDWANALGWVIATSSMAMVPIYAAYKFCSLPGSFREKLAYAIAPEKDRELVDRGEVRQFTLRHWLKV
# * hit, by the source's call; x = no result shown. Most compounds without a hit are left out; they make up all but 3.6% or so of the library.
SMILES,HCT116 bCat-KO,WT yeast gro inh,HCT116 PTEN-null,hDAT+cocaine
COC(=O)c1ccc(/C=N/OCC(=O)NCc2ccc(F)cc2)cc1,x,9.5,x,x
Cc1cc(C)c(NC2=NCC(=O)N2C2CCCCC2)c(C)c1,100.8,68.3*,95.7,0.86
CC(C)N(CCNS(=O)(=O)c1ccc(Cl)cc1)C(C)C,94.0,-12.8,89.0,2.95*
C=C(C)CNC(=S)N1CCN(C(c2ccccc2)c2ccccc2)CC1,x,55.0,x,x
Cc1ccccc1N(CC(=O)N/N=C/c1cc(C)n(-c2ccccc2C)c1C)S(C)(=O)=O,94.2,-6.5,92.3,-2.69*
Cc1nn(Cc2c(Cl)cccc2Cl)c(C)c1NC(=O)c1cn(-c2ccccc2)nc1-c1ccccc1,0.6*,7.3,0.5*,x
O=C(NCCN1CCOCC1)c1ccc2c(c1)N(Cc1cccc(F)c1)C(=O)c1ccccc1S2,x,0.4,x,x
COc1cccc(C(=O)/C=C/c2ccc(OCC#N)c(OC)c2)c1,3.6*,-19.0,2.5*,x
CCC(C)N1CCN(C(=O)c2cccs2)CC1 (centres undefined),97.9,-1.5,103.7,-0.642
CCOC(=O)c1c(NC(=S)NC(C)=O)sc(C)c1C,91.4,-4.9,96.7,x
CN1CCC(N(C)C(=O)CNC(=O)c2ccc(C(C)(C)C)cc2)CC1,x,-4.2,x,x
Cc1ccccc1OCCNc1cc(N2CC(C)NC(C)C2)ccc1[N+](=O)[O-] (centres undefined),x,86.6*,x,-1.74
CC(C)CNC(=O)c1cccc(NC(=O)Cc2ccc(Cl)cc2)c1,95.5,-7.8,93.2,x
CCC(CC)c1nnc(NC(=O)c2ccc3ccccc3n2)s1,14.1,61.4*,17.3,0.882
O=C1CC(c2ccc3c(c2)OCO3)c2cc3c(cc2N1)OCCO3 (centres undefined),83.3,-11.6,92.1,-2.77*
CCN1CCN(CCNC(=O)c2ccc3c(c2)N(Cc2ccc(F)cc2)C(=O)/C(=C/c2ccccc2)S3)CC1,x,85.8*,x,x
Cc1ccc(-c2cc(NC(=O)CSc3n[nH]c(N)n3)n(-c3ccccc3)n2)cc1,83.1,6.5,70.9,-0.138
COc1ccc(-c2cnnc(N/N=C/c3ccc(OC)c(OC)c3)n2)cc1,67.9,22.8,67.6,x
O=c1[nH][nH]c(-c2ccccc2)c1C=Nc1ccc(C(F)(F)F)cc1,x,-0.9,x,x
CC(C)Oc1ccc(CCN=C(N)N=C(N)N)cc1Cl,x,-4.2,x,x
CCn1c2ccc(OC)cc2c2nc3ccccc3nc21,61.9,-6.6,72.8,0.289
CC(C)c1nc(SCC(=O)Nc2ccc(N(C)C)cc2)c2ccccc2n1,x,1.6,x,x
O=C(c1ccccc1Oc1ccccc1)N1CCN(c2ccccc2)CC1,85.1,0.3,75.7,-0.129
CCCCOc1ccc(C(=O)Nn2c(-c3cccs3)nc3ccccc3c2=O)cc1,87.7,-1.3,84.1,x
CC(NC(=O)CCc1nnc(-c2ccc(-c3ccccc3)cc2)o1)c1nc2ccccc2[nH]1 (centres undefined),x,-19.7,x,x
SMILES,HCT116 bCat-KO,WT yeast gro inh,HCT116 PTEN-null,hDAT+cocaine
OC(CNCc1ccc(Cl)cc1)C(F)(F)F (centres undefined),x,6.7,x,x
c1ccc2c(c1)OCC(c1csc3ncnc(N4CCOCC4)c13)O2 (centres undefined),78.0,16.4,61.8,-0.058
Cc1[nH]c2ccccc2c1/C=N/Nc1nc(Nc2ccc(F)cc2)nc(N2CCOCC2)n1,5.8*,57.6,3.6*,-0.217
Nc1nc(CSc2ccc(Cl)cc2)nc(N2CCCCC2)n1,x,74.5*,x,x
CC1=Nc2ccccc2/C1=C/c1sc(=N)n(-c2nccs2)c1O,3.9*,36.4,2.3*,0.00541
CC1(C)CC(=O)C2=C(C1)N(c1ccc(F)cc1)C(=O)C2(O)C(F)(F)F (centres undefined),94.1,83.9*,97.8,x
Cc1ccc(C(NC(=O)NC(C)c2ccccc2)C(Cl)(Cl)Cl)cc1F (centres undefined),6.1*,64.0*,3.4*,x
O=C1N[C@H](C(=O)O)CS1,x,x,x,-1.05
COc1ccc(C(=O)N/C(=C/c2cccs2)c2nc3ccccc3[nH]2)cc1OC,80.4,-8.2,70.7,x
COc1ccc(Br)cc1CNC(=O)C1CCN(S(=O)(=O)N2CCC(C)CC2)CC1,79.9,9.6,75.2,x
COc1cccc(C2CC(c3cccs3)=NN2C(=O)CSc2nc3c(cnn3-c3ccc(F)cc3)c(=O)[nH]2)c1OC (centres undefined),49.2,11.6,49.0,2.98*
Cc1ccc(Cn2c(C(C)Nc3nc(-c4ccc(F)cc4)cs3)nc3cc(C(F)(F)F)ccc32)cc1 (centres undefined),x,x,x,-0.229
Cc1ccc(NS(=O)(=O)c2ccc(NC(=O)c3cccc(NC(=O)C(C)C)c3)cc2)cc1,51.4,-2.5,55.4,-0.0352
Cc1ccc(Cl)cc1N1CCN(S(=O)(=O)N2CCCCC2)CC1,x,72.8*,x,x
O=C(COc1ccc([N+](=O)[O-])cc1)NNC(=S)NC(=O)c1ccc(Br)cc1,x,70.1*,x,x
Cc1ccc2c(c1)-c1nc3ccccc3cc1C2=NC1CCCCC1,8.3,33.4,2.8*,x
Cc1ccc(-c2nc3sc4c(N)ncnc4c3c3c2CCCC3)cc1,83.0,-16.4,83.7,-4.94*
Cc1c(C#N)c(N=CN(C)C)c(C(=O)c2ccc(Br)cc2)n1-c1ccc(Cl)cc1,62.3,60.5*,55.4,0.0428
Fc1ccc(C(c2nnnn2Cc2cccs2)N2CCN(c3ccccc3)CC2)cc1 (centres undefined),68.9,6.8,67.1,2.2*
Cc1cccc(NC(=S)NNC(=O)COc2ccc(Cl)cc2Cl)c1,88.9,62.9*,97.7,x
CCN(CC)C(=O)/C(=C\c1ccc(Br)cc1)NC(=O)c1ccccc1OC,84.4,10.8,72.0,14.6*
CSc1nc2ccccc2cc1/C=C(\C#N)c1ccccc1,22.4,18.4,22.6,-0.0922
O=C(CSc1nnnn1-c1ccccc1)N1CCc2ccccc21,93.4,-1.8,101.1,0.0201
C=CCn1c(C)cc(C(=O)Cn2c(C(C)O)nc3ccccc32)c1C (centres undefined),x,-29.9,x,x
COc1ccc(CNc2nc3ccccc3n2C)c(OC)c1,x,-1.6,x,x
SMILES,HCT116 bCat-KO,WT yeast gro inh,HCT116 PTEN-null,hDAT+cocaine
Cc1cccc(CS(=O)(=O)c2nnc([C@H](Cc3ccccc3)NC(=O)OC(C)(C)C)o2)c1,1.4*,46.7,1.4*,0.397
O=c1cc(-c2ccc(F)cc2)[nH][nH]1,91.9,-3.7,90.8,x
NC1=NC[C@H](Cc2ccccc2)N1CCCCC1CCCCC1,x,x,x,-2.96*
Brc1ccc(-c2csc(N/N=C/c3ccco3)n2)cc1,x,43.8,x,x
Nc1c(-c2ccccc2)c(CSc2nc3ccccc3[nH]2)nn1-c1cccc(Cl)c1,15.9,71.0*,11.0,x
S=C1NCCc2ccccc2C1c1ccccc1 (centres undefined),90.1,20.8,88.3,0.603
COC(=O)CN1C(c2ccc(Cl)cc2)=Nc2ccc(Cl)cc2C1c1ccccc1 (centres undefined),60.1,81.8*,53.9,x
O=C(CN1CCOCC1)N(c1ccccc1)c1ccc2ccccc2c1,100.2,19.0,92.4,-0.486
CCCCCC(=O)N1CC2(CC(c3cccc(NC(=O)COc4ccc(Cl)cc4)c3)=NO2)C[C@@H]1C(N)=O (some centres undefined),x,x,x,3.13*
O=C(c1ccc2c(c1)OCO2)N(Cc1ccco1)C1(C(=O)NC2CCCCC2)CCCCC1,35.9,58.7*,32.3,-0.229
